Source: PubChem BioAssay AID1117288 (Broad Institute, 2014)
Measured potencies and affinities stand elsewhere. Records with an inconclusive call do not appear. Unmarked numbers belong to inactive results.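 The calls were made as follows: active = compound whose fitted half-inhibition dose sits at or below twice its top tested dose in every test run; inconclusive = test runs disagree, or every run is unclear; inactive = inactive in every test run.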

molecular target: Leucyl-cystinyl aminopeptidase (Mus musculus) (UniProt Q8C129); assay: mouse IRAP aminopeptidase activity inhibition – biochemical, dry powder samples, set 3, selectivity assay for ERAP1 modulator project, dose response (AID 1117288); conditions: purified IRAP enzyme, Leu-AMC fluorescence, 1 h; series mostly up to 50 µM; activity change, negative = inhibition: at the top concentration
Sequence (Q8C129 whole entry, looked up): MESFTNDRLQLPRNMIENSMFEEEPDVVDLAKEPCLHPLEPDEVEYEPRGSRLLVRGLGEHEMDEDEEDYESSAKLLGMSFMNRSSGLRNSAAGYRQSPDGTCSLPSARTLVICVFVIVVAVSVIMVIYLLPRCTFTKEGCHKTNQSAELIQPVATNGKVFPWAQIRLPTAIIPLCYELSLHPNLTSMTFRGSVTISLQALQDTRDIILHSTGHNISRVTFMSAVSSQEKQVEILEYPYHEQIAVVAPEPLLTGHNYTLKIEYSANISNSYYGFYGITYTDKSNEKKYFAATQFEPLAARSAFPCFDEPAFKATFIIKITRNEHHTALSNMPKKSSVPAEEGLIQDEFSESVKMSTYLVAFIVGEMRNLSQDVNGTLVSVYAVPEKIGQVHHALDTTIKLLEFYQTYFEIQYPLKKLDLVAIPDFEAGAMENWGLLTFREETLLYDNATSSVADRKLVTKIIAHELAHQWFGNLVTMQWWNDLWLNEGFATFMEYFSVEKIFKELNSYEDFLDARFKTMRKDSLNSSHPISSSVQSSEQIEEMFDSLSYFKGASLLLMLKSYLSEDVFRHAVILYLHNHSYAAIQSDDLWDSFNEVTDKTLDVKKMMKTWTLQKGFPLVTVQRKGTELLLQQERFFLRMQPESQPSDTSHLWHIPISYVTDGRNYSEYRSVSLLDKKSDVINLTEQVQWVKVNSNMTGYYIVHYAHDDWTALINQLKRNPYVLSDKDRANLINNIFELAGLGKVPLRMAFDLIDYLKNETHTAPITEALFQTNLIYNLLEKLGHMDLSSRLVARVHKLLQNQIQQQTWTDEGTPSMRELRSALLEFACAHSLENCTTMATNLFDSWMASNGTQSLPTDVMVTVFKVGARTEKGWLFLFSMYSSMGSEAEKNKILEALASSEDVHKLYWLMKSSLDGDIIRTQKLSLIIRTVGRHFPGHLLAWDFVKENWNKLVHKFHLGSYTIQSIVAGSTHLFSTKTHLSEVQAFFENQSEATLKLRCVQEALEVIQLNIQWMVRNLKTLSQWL

Compound | activity change, negative = inhibition
COc1ccc(C(=O)O)cc1S(=O)(=O)Nc1cc(C(F)(F)F)ccc1N1CCOCC1 | 28.6%
COc1ccc(C(=O)O)cc1S(=O)(=O)Nc1cc(C(F)(F)F)ccc1N1CCN(C)CC1 | 26.8%
COC(=O)c1ccc(OC)c(S(=O)(=O)Nc2cc(C(F)(F)F)ccc2N2CCCCC2)c1 | 16.9%
